# Data: publication PMC7862700, “An all-to-all approach to the identification of sequence-specific readers for epigenetic DNA modifications on cytosine”
# What was measured:
# Assay in all cases: DAPPL (digital affinity profiling via proximity ligation, sequencing); 10 mM Tris-HCl pH 7.5, 50 mM NaCl, 1 mM DTT, 4% glycerol, room temperature, 30 min; GST-TFs on glutathione beads, 16-mer random dsDNA library, 0.1% formaldehyde crosslink after washing; high values mean tight binding
# [1] = molecular target: T1, FLI1 (Homo sapiens, UniProt Q01543 1-452); details: protein: recombinant; tags: N-terminal GST; dsDNA, one strand shown
# T1 sequence: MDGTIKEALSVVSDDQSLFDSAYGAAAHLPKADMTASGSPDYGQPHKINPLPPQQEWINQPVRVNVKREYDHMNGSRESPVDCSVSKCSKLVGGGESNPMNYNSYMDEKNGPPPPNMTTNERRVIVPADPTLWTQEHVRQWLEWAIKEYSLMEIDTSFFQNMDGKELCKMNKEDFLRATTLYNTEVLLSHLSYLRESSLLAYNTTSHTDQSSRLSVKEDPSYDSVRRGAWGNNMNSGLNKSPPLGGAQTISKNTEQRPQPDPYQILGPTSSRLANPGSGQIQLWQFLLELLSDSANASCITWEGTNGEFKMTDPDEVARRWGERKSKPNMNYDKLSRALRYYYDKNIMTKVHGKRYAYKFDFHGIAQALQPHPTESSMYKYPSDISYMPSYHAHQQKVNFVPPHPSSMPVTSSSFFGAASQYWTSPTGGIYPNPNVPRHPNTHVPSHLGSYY
# How it was run: (§1)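 A tag-only sample was pooled with DNA-barcoded human transcription factors that had been expressed in yeast as GST fusions and captured on glutathione beads. The pools were incubated for 30 min at room temperature with 200 nmole of a random double-stranded 16-mer DNA library in Tris/NaCl/DTT/glycerol buffer, then washed, crosslinked with 0.1% formaldehyde, proximity-ligated (BsaI/T4 ligase, 1 h, 37 °C), PCR-amplified and sequenced on an Illumina NextSeq500. Binding signal is each hexamer's read frequency for a factor divided by its frequency for the tag-only sample.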
# [2] = molecular target: T2, ELK1 (Homo sapiens, UniProt P19419 1-428); details: protein: recombinant; tags: N-terminal GST; dsDNA, one strand shown
# T2 sequence: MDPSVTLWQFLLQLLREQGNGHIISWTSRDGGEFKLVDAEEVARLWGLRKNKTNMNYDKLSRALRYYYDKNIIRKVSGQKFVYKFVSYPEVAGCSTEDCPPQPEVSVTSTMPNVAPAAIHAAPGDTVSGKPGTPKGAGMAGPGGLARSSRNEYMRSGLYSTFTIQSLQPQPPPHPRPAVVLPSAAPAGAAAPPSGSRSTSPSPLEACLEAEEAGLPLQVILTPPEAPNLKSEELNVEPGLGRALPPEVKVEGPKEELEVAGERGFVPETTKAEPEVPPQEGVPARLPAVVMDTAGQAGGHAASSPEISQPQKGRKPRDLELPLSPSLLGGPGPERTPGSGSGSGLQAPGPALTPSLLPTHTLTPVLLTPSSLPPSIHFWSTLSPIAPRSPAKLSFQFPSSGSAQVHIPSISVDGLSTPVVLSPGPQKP
# How it was run: as §1
# [3] = molecular target: T3, GABPA (Homo sapiens, UniProt Q06546 1-454); details: protein: recombinant; tags: N-terminal GST; dsDNA, one strand shown
# T3 sequence: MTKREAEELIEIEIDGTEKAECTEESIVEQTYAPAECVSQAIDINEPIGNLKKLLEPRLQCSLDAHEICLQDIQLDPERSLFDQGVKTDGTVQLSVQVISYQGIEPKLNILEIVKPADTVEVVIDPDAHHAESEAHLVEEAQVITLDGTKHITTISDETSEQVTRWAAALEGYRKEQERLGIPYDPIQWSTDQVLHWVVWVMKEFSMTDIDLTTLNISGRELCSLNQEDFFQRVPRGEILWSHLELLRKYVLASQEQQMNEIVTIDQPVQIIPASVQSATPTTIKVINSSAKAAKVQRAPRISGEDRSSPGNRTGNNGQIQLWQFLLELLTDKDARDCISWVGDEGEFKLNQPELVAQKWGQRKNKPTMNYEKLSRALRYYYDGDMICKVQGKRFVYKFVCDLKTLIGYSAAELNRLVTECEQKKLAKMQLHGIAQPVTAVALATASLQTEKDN
# How it was run: as §1
# [4] = molecular target: T4, ERG (Homo sapiens, UniProt P11308 1-479); details: protein: recombinant; tags: N-terminal GST; dsDNA, one strand shown
# T4 sequence: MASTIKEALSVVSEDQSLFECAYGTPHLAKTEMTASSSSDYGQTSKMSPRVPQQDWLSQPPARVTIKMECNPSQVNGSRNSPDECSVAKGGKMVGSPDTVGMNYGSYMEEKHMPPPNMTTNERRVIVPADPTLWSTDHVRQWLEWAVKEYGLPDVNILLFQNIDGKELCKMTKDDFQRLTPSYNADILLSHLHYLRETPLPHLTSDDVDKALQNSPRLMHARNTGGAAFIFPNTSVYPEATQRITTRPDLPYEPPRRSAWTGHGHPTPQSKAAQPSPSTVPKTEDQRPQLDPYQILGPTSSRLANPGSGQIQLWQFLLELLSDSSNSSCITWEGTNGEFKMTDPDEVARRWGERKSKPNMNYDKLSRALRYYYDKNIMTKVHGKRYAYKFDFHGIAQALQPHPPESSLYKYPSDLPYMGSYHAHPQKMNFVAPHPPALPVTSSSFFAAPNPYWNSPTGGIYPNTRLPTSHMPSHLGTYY
# How it was run: as §1
# [5] = molecular target: ELF1 (Homo sapiens, UniProt P32519 1-619); details: protein: recombinant; tags: N-terminal GST; dsDNA, one strand shown
# How it was run: as §1
# [6] = molecular target: T5, EHF (Homo sapiens, UniProt Q9NZC4 1-300); details: protein: recombinant; tags: N-terminal GST; dsDNA, one strand shown
# T5 sequence: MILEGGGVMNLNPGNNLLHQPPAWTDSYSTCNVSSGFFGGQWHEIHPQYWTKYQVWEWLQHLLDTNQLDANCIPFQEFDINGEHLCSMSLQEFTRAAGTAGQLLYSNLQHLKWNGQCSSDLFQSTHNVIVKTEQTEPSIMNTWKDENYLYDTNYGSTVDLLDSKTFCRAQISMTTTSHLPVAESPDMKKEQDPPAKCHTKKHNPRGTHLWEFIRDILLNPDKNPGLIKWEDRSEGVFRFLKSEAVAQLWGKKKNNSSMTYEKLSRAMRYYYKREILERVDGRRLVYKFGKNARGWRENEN
# How it was run: as §1
# [7] = molecular target: SPI1 (Homo sapiens, UniProt P17947 1-270); details: protein: recombinant; tags: N-terminal GST; dsDNA, one strand shown
# How it was run: as §1
# [8] = molecular target: SPIB (Homo sapiens, UniProt Q01892 1-262); details: protein: recombinant; tags: N-terminal GST; dsDNA, one strand shown
# How it was run: as §1
# [9] = molecular target: T6, ELK3 (Homo sapiens, UniProt P41970 1-407); details: protein: recombinant; tags: N-terminal GST; dsDNA, one strand shown
# T6 sequence: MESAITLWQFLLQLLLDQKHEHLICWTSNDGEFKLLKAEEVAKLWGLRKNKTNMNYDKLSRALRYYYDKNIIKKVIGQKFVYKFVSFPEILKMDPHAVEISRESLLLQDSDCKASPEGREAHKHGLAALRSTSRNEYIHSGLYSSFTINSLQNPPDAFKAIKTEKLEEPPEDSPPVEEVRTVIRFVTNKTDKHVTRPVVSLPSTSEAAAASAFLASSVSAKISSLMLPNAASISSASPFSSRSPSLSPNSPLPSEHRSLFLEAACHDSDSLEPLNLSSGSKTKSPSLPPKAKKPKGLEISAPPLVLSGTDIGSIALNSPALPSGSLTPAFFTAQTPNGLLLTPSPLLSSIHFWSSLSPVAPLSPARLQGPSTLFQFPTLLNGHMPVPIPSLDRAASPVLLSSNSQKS
# How it was run: as §1
# [10] = molecular target: T7, FEV (Homo sapiens, UniProt Q99581 1-238); details: protein: recombinant; tags: N-terminal GST; dsDNA, one strand shown
# T7 sequence: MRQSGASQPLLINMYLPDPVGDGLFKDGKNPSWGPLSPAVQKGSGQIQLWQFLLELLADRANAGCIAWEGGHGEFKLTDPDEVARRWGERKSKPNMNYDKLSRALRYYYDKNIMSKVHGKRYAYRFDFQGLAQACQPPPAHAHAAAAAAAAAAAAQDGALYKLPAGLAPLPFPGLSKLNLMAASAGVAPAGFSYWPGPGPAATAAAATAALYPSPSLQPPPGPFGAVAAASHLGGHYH
# How it was run: as §1
# [11] = molecular target: ETV5 (Homo sapiens, UniProt P41161 1-510); details: protein: recombinant; tags: N-terminal GST; dsDNA, one strand shown
# How it was run: as §1
# [12] = molecular target: HSF1 (Homo sapiens, UniProt Q00613 1-529); details: protein: recombinant; tags: N-terminal GST; chain copies: 3; dsDNA, one strand shown
# How it was run: as §1
# [13] = molecular target: T8, SPIC (Homo sapiens, UniProt Q8N5J4 1-248); details: protein: recombinant; tags: N-terminal GST; dsDNA, one strand shown
# T8 sequence: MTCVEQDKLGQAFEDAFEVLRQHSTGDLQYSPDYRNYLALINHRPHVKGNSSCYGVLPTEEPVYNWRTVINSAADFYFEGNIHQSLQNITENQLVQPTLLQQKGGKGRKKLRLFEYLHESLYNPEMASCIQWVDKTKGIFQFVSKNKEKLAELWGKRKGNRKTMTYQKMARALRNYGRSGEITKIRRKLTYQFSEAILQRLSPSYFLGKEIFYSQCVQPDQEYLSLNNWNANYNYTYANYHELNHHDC
# How it was run: as §1
# [14] = molecular target: ELF4 (Homo sapiens, UniProt Q99607 1-663); details: protein: recombinant; tags: N-terminal GST; dsDNA, one strand shown
# How it was run: as §1
# [15] = molecular target: T9, ELK4 (Homo sapiens, UniProt P28324-2 1-405); details: protein: recombinant; tags: N-terminal GST; dsDNA, one strand shown
# T9 sequence: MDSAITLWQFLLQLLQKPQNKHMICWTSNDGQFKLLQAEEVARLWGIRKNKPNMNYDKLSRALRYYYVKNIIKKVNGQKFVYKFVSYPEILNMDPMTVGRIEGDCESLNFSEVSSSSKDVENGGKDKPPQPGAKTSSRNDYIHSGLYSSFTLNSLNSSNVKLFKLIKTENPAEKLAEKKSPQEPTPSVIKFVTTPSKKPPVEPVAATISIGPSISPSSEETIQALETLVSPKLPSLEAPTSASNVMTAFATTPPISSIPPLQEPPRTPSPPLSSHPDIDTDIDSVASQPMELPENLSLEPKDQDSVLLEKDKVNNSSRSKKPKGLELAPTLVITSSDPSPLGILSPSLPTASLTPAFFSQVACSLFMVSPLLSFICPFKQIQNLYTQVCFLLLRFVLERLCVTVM
# How it was run: as §1
# [16] = molecular target: T10, ETV2 (Homo sapiens, UniProt O00321 1-342); details: protein: recombinant; tags: N-terminal GST; dsDNA, one strand shown
# T10 sequence: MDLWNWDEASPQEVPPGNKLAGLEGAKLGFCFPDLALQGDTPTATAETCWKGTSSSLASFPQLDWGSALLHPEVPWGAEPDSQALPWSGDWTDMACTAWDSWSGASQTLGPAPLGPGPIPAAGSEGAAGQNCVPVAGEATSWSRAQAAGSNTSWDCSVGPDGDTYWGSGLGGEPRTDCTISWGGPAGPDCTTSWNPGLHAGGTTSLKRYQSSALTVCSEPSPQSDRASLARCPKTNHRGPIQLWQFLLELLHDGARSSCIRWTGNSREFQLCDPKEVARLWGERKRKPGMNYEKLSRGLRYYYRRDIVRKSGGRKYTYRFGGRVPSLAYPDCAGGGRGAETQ
# How it was run: as §1
# [17] = molecular target: T11, ELF3 (Homo sapiens, UniProt P78545 1-371); details: protein: recombinant; tags: N-terminal GST; dsDNA, one strand shown
# T11 sequence: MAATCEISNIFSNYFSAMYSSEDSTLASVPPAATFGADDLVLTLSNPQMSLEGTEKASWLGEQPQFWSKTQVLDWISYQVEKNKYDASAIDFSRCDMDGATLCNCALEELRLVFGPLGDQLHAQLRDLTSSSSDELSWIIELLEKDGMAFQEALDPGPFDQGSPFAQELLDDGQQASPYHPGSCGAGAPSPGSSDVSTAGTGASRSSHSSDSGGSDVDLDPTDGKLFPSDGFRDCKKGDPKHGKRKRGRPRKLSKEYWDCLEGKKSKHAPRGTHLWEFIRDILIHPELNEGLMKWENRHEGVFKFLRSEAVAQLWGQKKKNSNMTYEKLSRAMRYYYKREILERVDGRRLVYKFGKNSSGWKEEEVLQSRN
# How it was run: as §1
# [18] = molecular target: CRX (Homo sapiens, UniProt O43186 1-299); details: protein: recombinant; tags: N-terminal GST; dsDNA, one strand shown
# How it was run: as §1
# [19] = molecular target: ETV1 (Homo sapiens, UniProt P50549 1-477); details: protein: recombinant; tags: N-terminal GST; dsDNA, one strand shown
# How it was run: as §1
# Sequence of ELF4 (Q99607 whole entry): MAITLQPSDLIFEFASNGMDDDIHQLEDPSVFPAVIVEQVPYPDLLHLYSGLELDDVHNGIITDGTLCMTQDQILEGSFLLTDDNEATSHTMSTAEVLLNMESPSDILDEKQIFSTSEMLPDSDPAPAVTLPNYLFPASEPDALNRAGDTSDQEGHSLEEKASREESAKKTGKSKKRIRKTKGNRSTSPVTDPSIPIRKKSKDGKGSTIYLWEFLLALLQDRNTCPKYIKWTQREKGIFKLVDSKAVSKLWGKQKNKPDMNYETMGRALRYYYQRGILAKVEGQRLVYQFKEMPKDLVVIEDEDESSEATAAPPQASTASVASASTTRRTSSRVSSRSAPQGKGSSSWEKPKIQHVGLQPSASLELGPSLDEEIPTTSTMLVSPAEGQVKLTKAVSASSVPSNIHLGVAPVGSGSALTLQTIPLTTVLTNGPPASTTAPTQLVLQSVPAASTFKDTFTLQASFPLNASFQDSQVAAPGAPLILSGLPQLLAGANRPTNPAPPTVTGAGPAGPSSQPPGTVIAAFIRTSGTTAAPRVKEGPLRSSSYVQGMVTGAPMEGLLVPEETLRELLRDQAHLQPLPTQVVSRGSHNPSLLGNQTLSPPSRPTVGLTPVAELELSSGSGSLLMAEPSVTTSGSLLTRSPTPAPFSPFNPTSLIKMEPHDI
# Sequence of ETV5 (P41161 whole entry): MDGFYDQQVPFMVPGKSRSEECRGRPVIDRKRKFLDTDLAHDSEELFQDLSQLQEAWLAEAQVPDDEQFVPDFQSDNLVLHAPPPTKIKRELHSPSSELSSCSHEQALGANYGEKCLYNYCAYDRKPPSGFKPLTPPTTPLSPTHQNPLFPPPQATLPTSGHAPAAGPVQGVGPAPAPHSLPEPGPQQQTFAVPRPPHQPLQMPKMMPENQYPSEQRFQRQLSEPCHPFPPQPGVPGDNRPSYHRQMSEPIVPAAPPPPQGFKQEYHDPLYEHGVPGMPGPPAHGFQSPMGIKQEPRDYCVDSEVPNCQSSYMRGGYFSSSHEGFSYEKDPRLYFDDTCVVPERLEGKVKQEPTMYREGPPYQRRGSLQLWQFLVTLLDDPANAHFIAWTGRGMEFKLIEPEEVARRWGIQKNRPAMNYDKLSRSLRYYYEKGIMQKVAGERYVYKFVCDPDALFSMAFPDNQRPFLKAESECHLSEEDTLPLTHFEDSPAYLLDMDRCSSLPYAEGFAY
# Sequence of SPIB (Q01892 whole entry): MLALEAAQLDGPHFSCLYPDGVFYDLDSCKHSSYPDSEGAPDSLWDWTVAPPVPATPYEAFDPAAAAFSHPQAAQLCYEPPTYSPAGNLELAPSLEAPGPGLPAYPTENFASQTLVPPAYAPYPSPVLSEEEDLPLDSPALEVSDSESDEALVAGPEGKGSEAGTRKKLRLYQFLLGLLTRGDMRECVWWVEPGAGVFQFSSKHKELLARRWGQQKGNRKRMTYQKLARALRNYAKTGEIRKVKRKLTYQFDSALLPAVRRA
# Sequence of ELF1 (P32519 whole entry): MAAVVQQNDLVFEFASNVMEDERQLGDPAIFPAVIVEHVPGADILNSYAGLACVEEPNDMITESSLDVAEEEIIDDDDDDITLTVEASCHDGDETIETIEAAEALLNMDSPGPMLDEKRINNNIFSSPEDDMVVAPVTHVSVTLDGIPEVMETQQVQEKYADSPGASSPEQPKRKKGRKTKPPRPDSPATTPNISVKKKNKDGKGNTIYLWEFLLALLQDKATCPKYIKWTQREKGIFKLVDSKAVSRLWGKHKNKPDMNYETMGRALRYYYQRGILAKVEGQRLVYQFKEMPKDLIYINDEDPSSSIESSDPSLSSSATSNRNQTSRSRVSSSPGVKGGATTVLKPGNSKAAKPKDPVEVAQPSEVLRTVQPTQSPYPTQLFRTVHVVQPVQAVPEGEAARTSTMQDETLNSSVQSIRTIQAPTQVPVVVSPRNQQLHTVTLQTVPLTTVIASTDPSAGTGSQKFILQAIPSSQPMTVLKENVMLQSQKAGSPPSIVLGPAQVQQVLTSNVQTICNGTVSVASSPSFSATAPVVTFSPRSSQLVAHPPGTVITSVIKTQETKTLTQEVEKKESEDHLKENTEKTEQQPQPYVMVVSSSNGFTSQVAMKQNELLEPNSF
# Sequence of ETV1 (P50549 whole entry): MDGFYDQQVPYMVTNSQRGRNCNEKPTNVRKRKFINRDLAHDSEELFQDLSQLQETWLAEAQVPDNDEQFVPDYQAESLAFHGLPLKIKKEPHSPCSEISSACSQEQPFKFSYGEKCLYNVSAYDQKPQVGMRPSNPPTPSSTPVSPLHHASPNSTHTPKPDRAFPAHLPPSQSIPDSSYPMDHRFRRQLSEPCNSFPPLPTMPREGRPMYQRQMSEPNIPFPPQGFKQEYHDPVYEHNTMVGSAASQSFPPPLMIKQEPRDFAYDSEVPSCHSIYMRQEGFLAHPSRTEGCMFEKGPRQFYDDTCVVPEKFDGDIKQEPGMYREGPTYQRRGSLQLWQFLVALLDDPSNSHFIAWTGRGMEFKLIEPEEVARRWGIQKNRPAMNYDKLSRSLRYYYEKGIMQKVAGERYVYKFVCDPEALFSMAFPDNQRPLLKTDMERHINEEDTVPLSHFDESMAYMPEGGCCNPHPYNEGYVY
# Sequence of HSF1 (Q00613 whole entry): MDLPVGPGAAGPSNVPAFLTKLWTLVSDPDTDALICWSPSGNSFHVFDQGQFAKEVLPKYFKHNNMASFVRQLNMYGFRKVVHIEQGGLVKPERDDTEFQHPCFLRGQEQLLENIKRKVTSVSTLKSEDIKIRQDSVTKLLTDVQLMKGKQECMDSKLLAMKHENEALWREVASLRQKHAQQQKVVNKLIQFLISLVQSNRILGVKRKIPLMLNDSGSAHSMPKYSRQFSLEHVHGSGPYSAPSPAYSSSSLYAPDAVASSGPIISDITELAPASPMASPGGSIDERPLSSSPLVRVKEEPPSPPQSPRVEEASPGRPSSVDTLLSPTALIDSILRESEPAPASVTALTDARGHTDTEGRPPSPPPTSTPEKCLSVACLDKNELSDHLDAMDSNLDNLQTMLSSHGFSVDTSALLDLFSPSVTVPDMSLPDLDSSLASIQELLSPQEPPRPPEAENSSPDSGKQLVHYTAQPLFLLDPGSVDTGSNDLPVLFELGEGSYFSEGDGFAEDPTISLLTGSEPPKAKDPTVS
# Sequence of CRX (O43186 whole entry): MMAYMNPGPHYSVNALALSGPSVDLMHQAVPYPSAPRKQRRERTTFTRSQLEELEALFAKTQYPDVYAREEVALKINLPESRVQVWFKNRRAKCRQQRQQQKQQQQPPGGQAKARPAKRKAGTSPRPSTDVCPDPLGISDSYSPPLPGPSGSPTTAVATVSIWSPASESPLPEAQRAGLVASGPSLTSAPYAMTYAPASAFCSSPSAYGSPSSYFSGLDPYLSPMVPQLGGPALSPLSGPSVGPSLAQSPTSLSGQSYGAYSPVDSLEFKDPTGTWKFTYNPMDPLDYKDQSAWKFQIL
sequence,measurement,setting,value
CTGACT,binding signal,[1],"1.25 fold enrichment (6-mer frequency, TF over GST control)"
same,binding signal,[2],"1.26 fold enrichment (6-mer frequency, TF over GST control)"
same,binding signal,[3],"1.29 fold enrichment (6-mer frequency, TF over GST control)"
same,binding signal,[4],"1.22 fold enrichment (6-mer frequency, TF over GST control)"
same,binding signal,[5],"1.32 fold enrichment (6-mer frequency, TF over GST control)"
same,binding signal,[6],"1.31 fold enrichment (6-mer frequency, TF over GST control)"
same,binding signal,[7],"1.27 fold enrichment (6-mer frequency, TF over GST control)"
same,binding signal,[8],"1.43 fold enrichment (6-mer frequency, TF over GST control)"
same,binding signal,[9],"1.26 fold enrichment (6-mer frequency, TF over GST control)"
same,binding signal,[10],"1.32 fold enrichment (6-mer frequency, TF over GST control)"
same,binding signal,[11],"1.23 fold enrichment (6-mer frequency, TF over GST control)"
same,binding signal,[12],"1.05 fold enrichment (6-mer frequency, TF over GST control)"
same,binding signal,[13],"1.24 fold enrichment (6-mer frequency, TF over GST control)"
same,binding signal,[14],"1.37 fold enrichment (6-mer frequency, TF over GST control)"
same,binding signal,[15],"1.22 fold enrichment (6-mer frequency, TF over GST control)"
same,binding signal,[16],"1.48 fold enrichment (6-mer frequency, TF over GST control)"
same,binding signal,[17],"1.52 fold enrichment (6-mer frequency, TF over GST control)"
same,binding signal,[18],"1.07 fold enrichment (6-mer frequency, TF over GST control)"
same,binding signal,[19],"1.4 fold enrichment (6-mer frequency, TF over GST control)"
